Compounds with a hit are over-represented: about 11% of the library has one in this group of screens.
HPGD block – qHTS Assay for Inhibitors of HPGD (15-Hydroxyprostaglandin Dehydrogenase); purified HPGD, NADH fluorescence kinetic, PGE2 substrate; Potency, µM, most hits filed as inhibitors; hit rate 4.3% among 150,000; AID 894, 2007
Target sequence (P15428 whole entry, looked up): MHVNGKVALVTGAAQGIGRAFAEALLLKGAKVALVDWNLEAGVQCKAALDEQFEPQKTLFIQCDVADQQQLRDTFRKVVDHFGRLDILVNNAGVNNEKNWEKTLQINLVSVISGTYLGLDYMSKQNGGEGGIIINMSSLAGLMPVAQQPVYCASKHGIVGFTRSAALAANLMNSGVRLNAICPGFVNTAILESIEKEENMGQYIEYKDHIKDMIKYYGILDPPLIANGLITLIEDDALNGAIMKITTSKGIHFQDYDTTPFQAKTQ
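NADH formation kinetics: reaction with 30 uM PGE2 and 1 mM NAD+ (final), 20 nM enzyme, Tris-HCl pH 8 with Tween 20, after 15 min compound preincubation at room temperature. Fluorescence change, last versus first of five reads.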
ALDH1A1 block – qHTS Assay for Inhibitors of Aldehyde Dehydrogenase 1 (ALDH1A1) | Aldehyde dehydrogenase 1A1 (Homo sapiens), P00352 | Purified ALDH1A1, NADH fluorescence, propionaldehyde substrate | Potency, µM (series often up to 75.3 µM), actives largely listed as inhibitors | hit rate 7.3% among 220,000 | AID 1030, 2008
IMPase cell inh – qHTS Assay for Identifying the Cell-Membrane Permeable IMPase Inhibitors | 120,000 tested, under 10 active | CHO-M1 cells, IP1 accumulation, HTRF TR-FRET ratio | inhibition (IP1 accumulation), % at 46.1 µM | Inositol monophosphatase 1 (Rattus norvegicus), P97697 | AID 901, 2007; active = well fitted curve in the direction sought with a large enough effect in the signal ratio, not every such curve was filed as active; inconclusive = small, poorly fitted or top-dose-only effect, or a change in a side signal; inactive = no such curve, though single readings can be large or run the other way; the % refers to the signal ratio;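 note: cells stimulated with carbachol in lithium chloride buffer; higher means more IMPase inhibition seen as more IP1 and lower FRET ratio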
Target sequence (P97697 whole entry, looked up): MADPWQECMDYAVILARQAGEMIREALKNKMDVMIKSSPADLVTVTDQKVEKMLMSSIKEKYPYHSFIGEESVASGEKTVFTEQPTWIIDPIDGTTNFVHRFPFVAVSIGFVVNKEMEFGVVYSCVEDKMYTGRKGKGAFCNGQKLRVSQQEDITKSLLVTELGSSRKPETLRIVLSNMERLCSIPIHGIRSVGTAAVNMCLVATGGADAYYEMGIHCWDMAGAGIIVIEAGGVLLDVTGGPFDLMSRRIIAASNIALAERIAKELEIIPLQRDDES
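Elevated IP1 in lysates lowers TR-FRET signal (665/620 ratio and 620 channel reported). Cells were CHO-M1, given carbachol (50 uM as added) plus 50mM LiCl, pH 7.4, 30 min, 37C; compounds titrated up to 46 uM; AC50 by Hill equation.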
PNC inhibitor – High Content Assay for Compounds that inhibit the Assembly of the Perinucleolar Compartment. PC3M PTB-GFP, PNC prevalence imaging, 16 h; stronger effect = lower value. activity change (PNC), negative = inhibition, % at 10 µM. hit rate 3.1% among 140,000. AID 2417, 2010;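 active = readout at or below -70, meaning at least 70% loss of cells showing the perinucleolar compartment, a nuclear body marking cancer cells; inconclusive = readout between -30 and a set limit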
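Read-out is percentage of cells bearing a perinucleolar compartment, from automated 20x imaging of fixed, Hoechst-stained PC3M PTB-GFP cells. Cells were seeded 4 h, then exposed 16 h to compound (23 nl of library stock) in duplicate plates.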
IMPase Li inh – qHTS Assay for Identifying the Cell-Membrane Permeable IMPase Inhibitors: Potentiation with Lithium. CHO-M1 cells, IP1 TR-FRET (IP-One), carbachol + lithium. Potency, µM (doses to about 59.4 µM), usual class: inhibitors. hit rate 0.35% among 210,000. AID 1457, 2008; active = well fitted inhibition curve with a large enough effect; inconclusive = small, poorly fitted or top-dose-only effect; inactive = no such curve, though single readings can be large or run the other way;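 note: IP1 builds up when IMPase is blocked and the TR-FRET signal falls; nearly all actives have a fitted effect of over 50% in size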
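Test compounds were applied to CHO-M1 cells previously cultured for 16–30 h at 2000 per well. A small lithium amount accompanied them; after 30 min at 37C, IP1 was quantified by TR-FRET.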
A number is an active result; - = inactive; ? = inconclusive; . = no result given; [ ] = remark or other dose. Unless noted, calls come from the whole dose curve; as a rule, active = well fitted inhibition curve with a large enough effect (not every such curve was filed as active); inconclusive = small, poorly fitted or top-dose-only effect, or another doubt; inactive = no such curve, though single readings can be large or run the other way.

SMILES | HPGD block | ALDH1A1 block | IMPase cell inh | PNC inhibitor | IMPase Li inh
C=C1/C(=C\C=C2/CCC[C@]3(C)C([C@H](C)CCCC(C)(C)O)CC[C@@H]23)C[C@@H](O)C[C@@H]1O (some centres not stated) | . | - | . | . | -
Cc1cc2c(cc1Cl)C(c1ccc3c(c1)OCO3)CC(=O)O2 (configuration not stated) | - | - | . | . | -
O=C(Nc1ccccc1C(=O)O)c1cccc(NC(=O)c2ccc(Br)o2)c1 | - | ? | -[1.84 µM] | - | -
Cc1ccc(CC(=O)N2CCC(c3nc4c(nnn4Cc4ccccc4)c(=O)[nH]3)CC2)cc1 | ? | - | - | - | -
O=C(C(Cc1ccccc1)n1cccc1)N1CCCCC1 (configuration not stated) | 12.6µM | - | - | ? | -
O=C1NC(=O)[C@@H]2C3c4ccccc4C=CN3[C@H](C(=O)c3cccs3)[C@H]12 (some centres not stated) | - | 25µM | - | - | -
COc1cccc(-c2csc(N3CCN(C(=S)Nc4ccccc4)CC3)n2)c1 | - | - | - | - | -
COCc1ccc(CN2CCCC(CO)(Cc3cccc(Cl)c3)C2)o1 (configuration not stated) | . | 8.9µM | . | . | -
O=C(c1cc(=O)[nH]c2ccccc12)N1CCN(c2ccc([N+](=O)[O-])cc2)CC1 | . | 2.99µM | . | . | .
Cc1ccc(NC(=O)CCNC(=O)c2ccc(Cl)cc2)cc1F | - | - | . | - | -
COCCn1cnnc1SCC(=O)Nc1cc(OC)c([N+](=O)[O-])cc1C | . | - | . | . | -
CCCc1cc(C(=O)Nc2sc(C(C)=O)c(C)c2C(=O)OCC)no1 | ? | 25µM | - | - | -
O=C(NC(Cc1ccccc1)c1nc2ccccc2[nH]1)C1CC(=O)N(c2ccc3c(c2)OCCO3)C1 (configuration not stated) | - | 10µM | - | - | -
COc1ccc(CNC(=O)/C=C/C(=O)O)cc1OC | - | ? | . | - | -
NS(=O)(=O)c1ccc(NC(=O)CN2C(=O)COc3ccc(Cl)cc32)cc1 | . | . | - | . | .
CC(NC(=O)c1ccnc(C(C)(C)C)c1)c1ccccc1 (configuration not stated) | - | - | - | - | -
O=C(Nc1ccon1)c1ccc2c(c1)OCO2 | 17.8µM | - | ? | ? | ?
COc1ccc(OC)c(-n2nnnc2SCC(=O)NCCc2ccccc2)c1 | - | 1.3µM | - | ? | -
CC1=Nc2ccccc2N=C(NC(=O)CN2CCN(c3ccccc3)CC2)C1c1ccccc1 (configuration not stated) | . | 0.89µM | . | . | -
S=c1[nH]nc(-c2cc(-c3ccco3)[nH]n2)n1-c1cccc2ccccc12 | 11µM | ? | - | ? | -
COc1ccc(CCNC(=O)CN(c2ccc(OC)c(OC)c2)S(C)(=O)=O)cc1 | - | - | - | -139.2 | -
CCOC(=O)c1ccc(CC2S/C(=C(\C#N)C(C)=O)NC2=O)cc1 (configuration not stated) | 14µM | - | - | - | -
CN(CCc1ccccn1)C(=O)c1nn2c(C(F)(F)F)cc(-c3ccco3)nc2c1Cl | - | 25.1µM | - | - | -
O=C(CSc1nc2ccccc2[nH]1)Nc1nc(-c2ccc(Br)cc2)cs1 | - | - | . | - | -
O=S1(=O)[C@H]([C@H]2CC3c4ccccc4C2c2ccccc23)[C@@H](N2CCCCC2)[C@@H]1c1ccccc1 | - | -[13.5 µM] | . | . | -
SMILES | HPGD block | ALDH1A1 block | IMPase cell inh | PNC inhibitor | IMPase Li inh
N#CCCS(=O)(=O)c1ccccc1 | - | - | . | . | -
Cc1nn(-c2ccccc2)c2c1C(c1ccncc1)C(C#N)=C(N)O2 (configuration not stated) | - | 14µM | - | - | -
COc1ccccc1NS(=O)(=O)c1cc(NC(=O)c2ccncc2)ccc1N1CCOCC1 | - | ? | . | - | -
COCCOC(=O)C1=C(C)NC2(O)c3ccccc3C(=O)C12O (configuration not stated) | . | 11µM | . | . | -
COc1cc(-c2nnc(SCc3cc(=O)oc4cc(O)c(O)cc34)o2)cc(OC)c1OC | 7.9µM | ? | - | - | -
CC(C)(CC(=O)O)CC(=O)Nc1ccc(Oc2ccc(C(C)(C)C)cc2)nc1 | . | 8.9µM | . | . | .
COCCNC(=O)c1ccc(Cc2nc3ccccc3[nH]2)cc1 | - | - | . | . | .
O=C(CSc1ncnc2c1oc1ccccc12)Nc1nccs1 | . | - | . | . | ?
Cc1ccc(N2CCN(C(=S)Nc3ccccc3)CC2)cc1 | . | - | . | . | -
COc1ccc(NC(=O)c2[nH]ncc2[N+](=O)[O-])cc1 | . | 15µM | . | . | -
O=C(CSc1nccc(=O)[nH]1)Nc1ccc(F)c(Cl)c1 | - | ? | - | ? | -
COc1ccc(Nc2nc(Nc3ccc(OC)cc3)nc(-n3[nH]c(=O)c(C)c3C)n2)cc1 | - | 25µM | - | - | -
COc1ccccc1NS(=O)(=O)c1cc(NC(=O)CNC(=O)c2cc(C)cc(C)c2)ccc1C | - | - | . | - | -
O=C(Nc1nccs1)c1ccc(-c2ccc(F)cc2)o1 | . | 22µM | . | . | -
Cc1cc(C)c2c(=O)c(C#N)coc2c1 | . | 10µM | . | . | .
CCN(CC)c1ccc(NC(=O)c2ccccc2Br)cc1S(=O)(=O)Nc1ccccc1OC | 2.24µM | 1.58µM | . | - | -
Cc1ccc(C(=O)c2c[nH]c(C(=O)NCc3cccnc3)c2)cc1 | 25.1µM | ? | - | - | -
COc1ccc(C(=O)Nc2cc(C(F)(F)F)ccc2-n2cnc3ccccc32)cc1 | - | ? | - | ? | -
CCOC(=O)c1sc(NS(=O)(=O)c2ccccc2)nc1C | - | - | - | ? | -
N#Cc1ccccc1OCC(O)CNCCNC(=O)Nc1ccccc1 (configuration not stated) | . | - | . | . | -
CNC(=O)CSc1nnc(C2CC2)n1-c1ccccc1 | . | - | . | . | -
O=c1[nH]c(SCc2nc3ccccc3n2Cc2ccccc2)nc2ccccc12 | ? | ? | - | - | 7.9µM
CCOC(=O)c1ccc(NC(=O)C2CCCO2)cc1 (configuration not stated) | 25µM | - | - | - | -
C#CCn1cnc2c(cnn2-c2ccc(C)c(C)c2)c1=O | - | 14µM | - | - | -
CCOC(=O)c1sc(N)c(C(=O)Nc2ccc(C)cc2C)c1C | 4µM | 10µM | . | . | .
Cc1cc(C)nc(N2CCN(c3nnnn3-c3ccccc3)CC2)n1 | - | 22µM | - | - | -
CC(C)=C1C2CCC1C1C(=O)N(c3ccc4c(c3)OCO4)C(=O)C21 (configuration not stated) | - | - | . | - | -
COc1cc(SC)ccc1C(=O)NCc1ccc(C)cc1 | 20µM | ? | - | - | -
O=C(O)c1cc(-c2cccc(Cl)c2)nc2nc(N3CCCCC3)sc12 | ? | ? | . | -86 | ?

Compound activity (PubChem)
